From PubChem
AMA1 RON2 block – qHTS for Inhibitors of AMA1-RON; Towards Development of Antimalarial Drug Lead: Primary Screen. AID 720542, 2013. AlphaScreen AMA1-biotinylated RON2 peptide binding. Potency, µM (titrated, usually from 58.2 µM), for the others: at the highest dose activity change, negative = inhibition, most hits filed as inhibitors. actives 0.2% (n = 360,000);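 further: 0% = vehicle wells and -100% = peptide control; nearly all actives have a fitted effect of over 45% in size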
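AMA1 (3D7) with his tag at 25 nM final met compounds first, then biotinylated RON2 peptide at 25 nM; detection used donor plus acceptor beads, 10 µg/mL apiece, read by AlphaScreen after 30 min at room temperature.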
AmpC inh no detg – qHTS Inhibitors of AmpC Beta-Lactamase (assay without detergent). P00811. AmpC nitrocefin hydrolysis, absorbance 480 nm, 0.0001% Triton. Potency, µM (doses to about 57.1 µM), without a hit: top-dose activity change, negative = inhibition, hits mostly inhibitors. actives 0.52% (n = 330,000). AID 485341, 2010;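 further: plate controls were no compound for no effect and no enzyme for full effect; nearly all actives have a fitted effect of over 20% in size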
Target sequence (P00811 whole entry, looked up): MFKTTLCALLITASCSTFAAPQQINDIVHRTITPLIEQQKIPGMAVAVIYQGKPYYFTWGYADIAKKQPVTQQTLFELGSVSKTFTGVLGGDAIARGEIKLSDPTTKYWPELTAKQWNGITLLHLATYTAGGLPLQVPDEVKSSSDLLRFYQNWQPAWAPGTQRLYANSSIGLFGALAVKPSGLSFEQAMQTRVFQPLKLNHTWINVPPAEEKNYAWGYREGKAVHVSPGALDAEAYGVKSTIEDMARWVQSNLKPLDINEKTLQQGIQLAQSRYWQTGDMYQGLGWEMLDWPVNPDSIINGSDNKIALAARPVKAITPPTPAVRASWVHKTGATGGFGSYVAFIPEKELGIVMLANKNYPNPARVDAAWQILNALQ
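20 mM phosphate pH 7.0 + 0.01% (detergent screen) or 0.0001% Triton X-100; 5.3 nM AmpC reagent; cpd preinc 15 min RT; nitrocefin (800 uM stock) to start; A480 q20 s × 4 min; Activity was normalised to no-enzyme and no-compound control wells.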
NS1 inh – qHTS Assay for Inhibitors of Influenza NS1 Protein Function | Potency, µM (doses to about 46.1 µM), for inactives: top-dose activity, positive = more growth | actives 0.4% (n = 270,000); calls by dose curve; further: actives are rising curves; nearly all actives have a fitted effect of over 50% in size
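In this qHTS, NS1 from influenza A is expressed in budding yeast, where it slows growth. Cells are switched from glucose to 2% galactose medium (pH 6.0, -URA), treated with compound, and growth recovery is read at OD600.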
AmpC inh detg – qHTS Inhibitors of AmpC Beta-Lactamase (assay with detergent); P00811; AmpC hydrolysis of nitrocefin, absorbance 480 nm, 0.01% Triton; Potency, µM (series often up to 114 µM), inactives show top-dose activity change, negative = inhibition, usual class: inhibitors; actives 0.041% (n = 370,000); AID 485294, 2010;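 further: 0% = no-compound wells and -100% = no-enzyme wells; nearly all actives have a fitted effect of over 25% in size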
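20 mM phosphate pH 7.0 + 0.01% (detergent screen) or 0.0001% Triton X-100; 5.3 nM AmpC reagent; cpd preinc 15 min RT; nitrocefin (800 uM stock) to start; A480 q20 s × 4 min; Activity was normalised to no-enzyme and no-compound control wells.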
The depositor's hits bear a star; ? = inconclusive; · = not tested or not shown; [ ] = dose if it differs, or a comment. The list is not random: actives were taken first. Their share in the collection is about 0.86%. Unless noted, the call rests on the fitted dose curve; in most records, active means well fitted curve in the direction sought with a large enough effect; inconclusive means small, poorly fitted or top-dose-only effect, or another doubt; inactive means no such curve, though single readings can be large; an effect the other way counts as inactive or inconclusive. Potency means the concentration at half of the fitted maximal effect.

SMILES	AMA1 RON2 block	AmpC inh no detg	NS1 inh	AmpC inh detg
NNC(=O)c1ccc2[nH]c3c(c2c1)CCCC3	26.2%	25.1µM*	·	1.5%
CC(=O)N1CCOc2ccc(S(=O)(=O)NC[C@H]3O[C@@H](n4ccc(=O)[nH]c4=O)[C@H](O)[C@@H]3O)cc21	22.1%	·	·	·
COc1ccc(C(=O)N=c2sc3c(C)ccc(OC)c3n2C)cc1	-6.7%	1.12µM*	9.9%	?
COc1ccc(-n2c(=O)cc(N3CCc4ccccc43)[nH]c2=O)cc1	-5.8%	-20.2%	-1.2%	1.0%
CC(C)CCOc1ccc(C(=O)CCNC(C)C(=O)O)cc1 (stereo not given)	·	-4.2%	-13.6%	0.1%
O=C(CCCCCNc1nc(=S)[nH]c2ccccc12)NCCc1c[nH]c2ccccc12	45.1%	-56.9%	-10.9%	?
Cc1ccc(F)cc1NC(=O)c1ccc(Cn2nc(N3CCN(c4ccccc4)CC3)ccc2=O)o1	·	·	·	-1.7%
COc1cc(/C=C2/SC(=S)N(Cc3ccccc3)C2=O)ccc1O	-8.4%	-36.7%	22.5%	15.8%
CCc1ccc2nc(N=C(N)N)nc(C)c2c1	5.9%	-33.1%	·	4.1%
COc1ccc2nc(NC(=O)CNS(=O)(=O)c3cccs3)sc2c1	0.2%	?	-0.8%	-5.2%
Cc1ccc2nc(N=C(N)N)nc(C)c2c1	17.6%	10µM*	-5.1%	-1.8%
COc1ccc(-n2ccc(=O)c(C(=O)Nc3ccc(S(=O)(=O)Nc4nccs4)cc3)n2)cc1	2.9%	-30.4%	-9.8%	50.1µM*
CCCCn1c(Oc2cccc(C(=O)OC)c2)nc2c1c(=O)n(C)c(=O)n2C	·	·	·	-5.5%
CCCNC(=O)CS(=O)(=O)Cc1nc(-c2ccccc2C)oc1C	-3.1%	3.55µM*	-21.1%	-4.6%
CC(Oc1ccccc1)C(=O)Nc1c(C(=O)Nc2cccc(F)c2)oc2ccccc12 (stereo not given)	·	·	·	-6.2%
CCCC(=O)Nc1nc(-c2ccc3c(c2)OCCO3)cs1	3.5%	11.2µM*	-14.1%	?
CC1=C(C(=O)Nc2ccccc2C)C(c2ccc[nH]2)n2ncnc2N1 (stereo not given)	·	·	·	-5.9%
Cc1ccc(C(=O)CC(C(=O)O)c2cn(CCC#N)c3ccccc23)cc1 (stereo not given)	-0.5%	-14.6%	?	?
COc1cccc(CSc2nc3n(n2)C(c2cccs2)C(C(=O)Nc2ccccc2C)=C(C)N3)c1 (stereo not given)	·	·	·	-3.8%
Cc1cccc(/C=C(\C(=O)O)c2ccc(S(=O)(=O)N3CCCC3)s2)c1	-28.5%	31.6µM*	·	·
O=[N+]([O-])c1ccccc1/C=C/C=N/N1CCCCC1	10µM*	-14.4%	0.9%	-2.5%
COc1cc2nc(/C=C/c3ccc(N(C)C)cc3)sc2cc1SC	17.8µM*	-13.0%	?	-5.2%
O=C(NCCCn1ccnc1)c1cccc(Cl)c1	0.4%	2.2%	4.0%	-0.1%
COc1cccc(NC(=O)c2ccc(-c3ccc([N+](=O)[O-])cc3)o2)c1	-10.3%	17.8µM*	0.6%	-6.2%
CCN(CCCl)c1cc(CN(C)C)cc(NC(=O)c2ccc(C(=O)Nc3cc(CN(C)C)cc(N(CC)CCCl)c3)cc2)c1	25.1µM*	·	·	·
SMILES	AMA1 RON2 block	AmpC inh no detg	NS1 inh	AmpC inh detg
CCOc1ccc(NC(=O)N(CCN2CCOCC2)Cc2ccc3c(c2)CCCN3CC)cc1	?	173.2%	-8.1%	-3.4%
Cc1ccc(-c2csc(NC(=O)CSc3nc(C)cc(=O)[nH]3)n2)cc1	0.9%	14.1µM*	-54.8%	-8.5%
COc1ccc(N2CCN(C(=O)c3oc4ccccc4c3C)CC2)cc1	14.1µM*	4.6%	·	-14.3%
Cc1cc(N2C(=O)CC(N3CCN(c4ccc(C(=O)c5cccs5)cc4)CC3)C2=O)no1 (stereo not given)	-7.0%	0.501µM*	-31.8%	0.3%
COc1ccccc1NC(=O)Cn1c(=O)n(Cc2ccco2)c(=O)c2oc3ccccc3c21	·	·	·	1.7%
Cc1cccc(N=Nc2ccc(N(C)C)cc2)c1	15.8µM*	-28.4%	-7.8%	-0.1%
Cc1nnc(-c2cccc(Br)c2)c2cn(-c3ccccc3)nc12	-15.7%	-18.5%	?	-11.4%
Cc1cc(O)c(C(C[N+](=O)[O-])c2ccc(Cl)cc2)c(=O)o1 (stereo not given)	9.8%	-19.6%	-2.8%	0.5%
Cc1cc(NC(=O)CSc2nnc(-c3ccco3)o2)no1	28.2µM*	·	-1.2%	-7.2%
Cc1ccc(C)c(NS(=O)(=O)c2cc(C(=O)NCCSC3CCCCC3)ccc2C)c1	1.1%	-33.1%	24.4%	-5.4%
O=C(N/N=C/c1ccccn1)c1cccc(NC(=O)c2ccccc2Cl)c1	128.8%	17.8µM*	0.2%	1.2%
CCC1=NN2C(=N)/C(=C\c3cccn3-c3ccc(C)cc3C)C(=O)N=C2S1	4.7%	25.1µM*	·	?
CC(=O)N1CCN(C(=O)c2oc3ccccc3c2C)CC1	-14.6%	-7.2%	-1.2%	-2.7%
COc1ccc(C2=NN(C(=O)CSc3cn(C)c4ccccc34)C(c3ccc(OC)cc3)C2)cc1 (stereo not given)	-20.0%	1.58µM*	26.5%	?
CCN(CC)c1ccc(NC(=O)COC(=O)COc2ccccc2[N+](=O)[O-])cc1	?	-19.9%	-18.7%	-2.1%
CC(C)C[C@H](N)c1nnc(S(=O)(=O)Cc2ccc(F)cc2)o1	2.5%	2µM*	-63.4%	1.41µM*
O=C(N/N=C/c1ccc[nH]1)c1cc2ccccc2cc1O	90.9%	14.1µM*	-25.0%	-6.9%
O=C(COC(=O)C12CC3CC(CC(Br)(C3)C1)C2)Nc1ccc2[nH]c(=O)[nH]c2c1	0.0%	31.6µM*	·	-1.1%
N#CC1=C(N)OC2=C(CCc3ccccc32)C1c1ccccc1Cl (stereo not given)	-1.0%	3.55µM*	21.6%	-6.3%
Cc1ccc(C)c(NC(=S)N2CCN(Cc3ccccc3)CC2)c1	3.7%	56.0%	10.5%	-3.0%
CCc1ccc(NC(=O)C2=CC(c3cccs3)=NS(=O)(=O)N2C)cc1	-18.8%	17.8µM*	12.0%	-10.1%
CCc1ccc(CCC(=O)Nc2sc(C)c(C)c2C(=O)OC)o1	26.7µM*	-0.2%	-28.7%	1.0%
Cc1c2cc(O)c(=O)cc-2oc2cc(O)c(O)cc12	·	?	3.4%	?
O=c1cc2c(=O)oc3cc(O)c(O)oc3c2c(O)c1O	10µM*	-14.9%	6.3%	-4.7%
